Compound activity (PubChem BioAssay)
Sfp inh = inhibitors of Bacillus subtilis Sfp phosphopantetheinyl transferase; Q9F4F7; hit rate 3.5% among 310,000; AID 1490; Potency, µM, for inactives: largest response in the series, negative = inhibition, actives largely listed as inhibitors; Biochemical Sfp PPTase activity, qHTS;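 further: the enzyme is Sfp with the accession as filed and its product quenches rhodamine fluorescence; 0% = enzyme reaction without inhibitor and -100% = no enzyme wells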
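Fluorescence-quenching assay: 15 nM Sfp-PPTase preincubated 15 min at room temperature with compound, then 5 uM rhodamine-CoA and 12.5 uM BHQ-2-labelled YbbR peptide added. Fluorescence (ex 525/em 598 nm) read at start and after 30 min; difference gives rate.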
HP1b binding inh = blocks HP1-beta chromodomain binding to methylated histone tails | P83916 | AlphaScreen HP1-beta / biotin-H3K9me3 peptide binding | Potency, µM (titrated, usually from 114 µM), without a hit: top-dose activity change, negative = inhibition, actives largely listed as inhibitors | hit rate 0.56% among 390,000; further: nearly all actives have a fitted effect of over 70% in size
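Compound inhibition of the preformed complex between 50 nM HP1-beta and 50 nM biotinylated H3K9me3 peptide was read by AlphaScreen. Buffer was PBS pH 7.4 with 0.01% Tween-20. Incubations ran 30 min at room temperature, with 10 ug/mL donor/acceptor beads.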
G9a block = blocks human histone lysine methyltransferase G9a. hit rate 8.8% among 350,000. Q96KQ7. AID 504332. G9a H3K9 monomethylation, AlphaScreen, 2 h. Potency, µM (doses to about 102 µM), without a hit: top-dose activity, negative = inhibition, actives largely listed as inhibitors; further: on the % scale 0 is the no-effect control and ±100 the full control effect; nearly all actives have a fitted effect of over 75% in size
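Signal arises when biotinylated H3K9 peptide, once monomethylated, bridges streptavidin donor and antibody-captured acceptor beads. Enzyme at 20 nM was preincubated 15 min with test compounds; peptide 500 nM and SAM 20 uM then reacted for 2 h.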
JMJD2A Tudor inh = blocks the human JMJD2A Tudor domain; AlphaScreen JMJD2A-Tudor / H3K4me3 peptide binding; Potency, µM (top dose mostly 114 µM), without a hit: top-dose activity change, negative = inhibition, most hits filed as inhibitors; hit rate 4.4% among 390,000; AID 504339; further: on the % scale 0 is the no-effect control and ±100 the full control effect; nearly all actives have a fitted effect of over 50% in size
BAZ2B block = BAZ2B (human) inhibition | hit rate 4.4% among 360,000 | AID 504333 | Q9UIF8 | Potency, µM (highest dose often 114 µM), for the others: top-dose activity change, negative = inhibition, actives largely listed as inhibitors | AlphaScreen BAZ2B-H3K14Ac peptide displacement; further: on the % scale 0 is the no-effect control and ±100 the full control effect; nearly all actives have a fitted effect of over 60% in size
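BAZ2B 50 nM plus b-H3(5-23)K14Ac 50 nM, PBS pH 7.4/0.01% Tween-20, 30 min RT; compound added (max 110 uM), 30 min RT; streptavidin donor/Ni-chelate acceptor beads 10 ug/mL final, 20 min dark; AlphaScreen read.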
12-LOX inh = inhibitors of human 12S-lipoxygenase ALOX12; Potency, µM (top dose mostly 108 µM), without a hit: at the top dose activity change, negative = inhibition, actives largely listed as inhibitors; purified 12hLO, xylenol orange hydroperoxide absorbance; P18054; hit rate 1.1% among 580,000; AID 1671190; further: on the % scale 0 is the no-effect control and ±100 the full control effect
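Hydroperoxide product was detected by ferrous iron/xylenol orange as the 573 to 405 nm absorbance ratio. Arachidonic acid at 40 uM (final) was turned over for 30 min at room temperature by 150 nM human 12hLO, pH 7.0 Hepes buffer, after 15 min compound preincubation.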
Starred values were filed as active, the others as inactive; [ ] = remark or other dose. The list is not random: actives were taken first. Their share in the collection is about 8.7%. The call rests on the fitted dose curve; in most records, active means well fitted curve in the direction sought with a large enough effect; inconclusive means small, poorly fitted or top-dose-only effect, or another doubt; inactive means no such curve, though single readings can be large; an effect the other way counts as inactive or inconclusive. Potency means the concentration at half of the fitted maximal effect.

Results for O=C(NCCN1CCCC1)c1nn(Cc2ccccc2)c(=O)c2ccccc12 ?
12-LOX inh: -8%

How did CN1CCc2c(sc3nc(SCC(=O)N4CCOCC4)n(-c4ccc(Cl)cc4)c(=O)c23)C1 do in these assays?
Sfp inh: 5%; HP1b binding inh: 5%; G9a block: 71µM*; JMJD2A Tudor inh: -25%; BAZ2B block: inconclusive; 12-LOX inh: 49%

How did CC(=O)c1c(COC(=O)c2ccco2)nc2ccccc2[n+]1[O-] do in these assays?
Sfp inh: -28%; HP1b binding inh: 6%; G9a block: -34%[12.7 µM]; JMJD2A Tudor inh: -13%; BAZ2B block: 50µM*; 12-LOX inh: 0%

What do the screens show for `O=C(NC(=S)Nc1ccc(F)c([N+](=O)[O-])c1)c1ccccc1F`?
Sfp inh: -11%; HP1b binding inh: 25%; G9a block: 45µM*; JMJD2A Tudor inh: -9%; BAZ2B block: -34%; 12-LOX inh: -17%

How did C/C(CC1CC(C)OC1=O)=N\NC(N)=S (stereo not drawn) do in these assays?
Sfp inh: 25µM*; HP1b binding inh: -12%; G9a block: 35µM*; JMJD2A Tudor inh: inconclusive; BAZ2B block: inconclusive; 12-LOX inh: -3%

Results for CCC(=O)NC(=S)NNC(=O)COc1ccc(Br)cc1 ?
Sfp inh: -12%; HP1b binding inh: 23%; G9a block: 8.9µM*; JMJD2A Tudor inh: -11%; BAZ2B block: -12%; 12-LOX inh: 0%

Results for Cc1ccc(-c2csc3nc(C)n(-n4cccc4)c(=O)c23)o1 ?
Sfp inh: 56µM*; HP1b binding inh: 47%; G9a block: inconclusive; JMJD2A Tudor inh: 0%; 12-LOX inh: -9%

What do the screens show for `CCCN(Cc1ccc(N(C)C)cc1)CC1CC1`?
Sfp inh: 89µM*; HP1b binding inh: 6%; G9a block: inconclusive; JMJD2A Tudor inh: inconclusive; BAZ2B block: inconclusive; 12-LOX inh: inconclusive

How did COCCCn1c(=S)[nH]c2ncccc2c1=O do in these assays?
Sfp inh: 11%; HP1b binding inh: 32%; G9a block: 45µM*; JMJD2A Tudor inh: inconclusive; BAZ2B block: -30%; 12-LOX inh: inconclusive

How did COc1ccc(CN2C(=O)c3cccnc3C2=O)cc1S(=O)(=O)N1CCCC(C)C1 (stereo not drawn) do in these assays?
Sfp inh: 14%; HP1b binding inh: 41%; G9a block: 18%; JMJD2A Tudor inh: -11%; BAZ2B block: 56µM*; 12-LOX inh: 6%

What do the screens show for `Cc1cccc(NC(=S)NCc2ccccn2)c1`?
Sfp inh: -1%; HP1b binding inh: 33%; G9a block: 71µM*; JMJD2A Tudor inh: inconclusive; BAZ2B block: -29%; 12-LOX inh: inconclusive

Results for CCOC(=O)c1cncc(C#N)c1 ?
12-LOX inh: 0%

Results for COc1ccc(OC)c(/C=C2\NC(=O)NC2=O)c1 ?
Sfp inh: 15%; HP1b binding inh: 30%; G9a block: -1%; JMJD2A Tudor inh: -3%; BAZ2B block: 6%; 12-LOX inh: -12%

What do the screens show for `CS(=O)(=O)N(C1CCOCC1)C1CNC1`?
12-LOX inh: 46%

What do the screens show for `COc1ccc(-n2c(=O)c3ccccc3c3ccccc3c2=O)c(OC)c1`?
Sfp inh: 5%; HP1b binding inh: 30%; G9a block: 10µM*; JMJD2A Tudor inh: -30%; BAZ2B block: -8%; 12-LOX inh: 1%

Results for O=C(COc1ccc(F)cc1Cl)N1CCC(c2ccccc2)=N1 ?
12-LOX inh: -9%

What do the screens show for `CCCCNCCOCCSc1ccc(Cl)cc1`?
Sfp inh: -10%; HP1b binding inh: inconclusive; G9a block: 8.9µM*; JMJD2A Tudor inh: 1.4µM*; BAZ2B block: inconclusive; 12-LOX inh: inconclusive

Results for COc1cc(NC(=O)CCn2cnc3onc(-c4ccccc4Cl)c3c2=O)cc(OC)c1 ?
12-LOX inh: -6%

What do the screens show for `CCCOc1ccc(N2C(=O)CC(NCc3cccnc3)C2=O)cc1` (stereo not drawn)?
Sfp inh: 1%; HP1b binding inh: 6%; JMJD2A Tudor inh: -17%; BAZ2B block: 1%; 12-LOX inh: -5%

How did COc1ccc(Cl)cc1NC(=O)C(C)Sc1nncn1C (stereo not drawn) do in these assays?
Sfp inh: 14%; HP1b binding inh: 18%; G9a block: 0%; JMJD2A Tudor inh: -5%; BAZ2B block: -5%; 12-LOX inh: 9%

How did CC1(CCc2ccccc2)NC(=S)N(c2ccccc2)N1 (stereo not drawn) do in these assays?
Sfp inh: 45µM*; HP1b binding inh: 28%; G9a block: 10µM*; JMJD2A Tudor inh: inconclusive; BAZ2B block: 50µM*; 12-LOX inh: 1µM*

Results for C=C(C)CNC(=S)N/N=C(\C)c1cccc(NC(C)=O)c1 ?
Sfp inh: -6%; HP1b binding inh: 7%; G9a block: 9%; JMJD2A Tudor inh: -19%; BAZ2B block: -11%; 12-LOX inh: inconclusive

What do the screens show for `CCC/C=N/NC(=O)c1ccccc1C`?
12-LOX inh: -21%

How did CCOC(=O)c1cnc2ccc(OC)cc2c1Nc1ccccc1OC do in these assays?
12-LOX inh: -18%

What do the screens show for `Fc1ccc(-[n+]2nc(Nc3ccccc3)sc2-c2ccc(OCc3ccccc3)cc2)cc1`?
Sfp inh: -19%; HP1b binding inh: 12%; JMJD2A Tudor inh: 89µM*; BAZ2B block: inconclusive; 12-LOX inh: 40µM*

Results for O=C(Nc1ccc(Nc2ccccc2)cc1)c1cccc(F)c1 ?
Sfp inh: -4%; HP1b binding inh: 5%; JMJD2A Tudor inh: inconclusive; BAZ2B block: -15%; 12-LOX inh: -9%

How did COCCNC(=S)Nc1ccccn1 do in these assays?
Sfp inh: -13%; HP1b binding inh: 31%; JMJD2A Tudor inh: -8%; BAZ2B block: -4%; 12-LOX inh: inconclusive
